Assay outcomes from PubChem BioAssay.
D2 ag-1 – D2 dopamine receptor (human) agonism. P14416. HEK293 T-REx D2 cells, calcium flux agonist mode. activation, % at 2 µM. 340,000 compounds, 0.53% hits. AID 485358;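 active = activation over 3 SD above normal in the single-dose calcium agonist read, cut at about 30% in these data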
Target sequence (P14416 whole entry, looked up): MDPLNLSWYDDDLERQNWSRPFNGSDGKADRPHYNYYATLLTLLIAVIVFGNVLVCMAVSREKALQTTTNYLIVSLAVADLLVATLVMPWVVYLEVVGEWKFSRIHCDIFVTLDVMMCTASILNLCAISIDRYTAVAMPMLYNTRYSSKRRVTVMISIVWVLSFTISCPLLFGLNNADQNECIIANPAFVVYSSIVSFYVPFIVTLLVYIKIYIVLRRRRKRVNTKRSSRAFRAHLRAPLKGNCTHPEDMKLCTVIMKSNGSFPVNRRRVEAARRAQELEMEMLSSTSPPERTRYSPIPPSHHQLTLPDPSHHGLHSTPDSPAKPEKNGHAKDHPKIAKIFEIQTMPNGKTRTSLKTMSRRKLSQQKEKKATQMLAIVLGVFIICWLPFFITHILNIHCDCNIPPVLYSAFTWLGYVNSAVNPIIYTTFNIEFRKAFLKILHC
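Calcium-flux readout, 1 cycle/sec over 180 s following compound pin transfer, in inducible HEK293 Trex D2 cells (force-coupled); dopamine controls included. Positive calcium responses during this window marked compounds as potential agonists.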
D2 PAM-1 – potentiates the human D2 dopamine receptor allosterically | P14416 | DiscoveRx D2 beta-arrestin cells, luminescence, 90 min; 100% = 57 uM dopamine signal | potentiation, % (no concentration beside the values) | 360,000 compounds, 0.23% hits | AID 624464; in the data active = potentiation above about 50%; inconclusive = mostly about 30% to 49%
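PathHunter D2 cells, attached overnight at 37 deg C, received compound in DMSO plus dopamine at EC20 (50 nM final) for 90 min at 37 deg C. Beta-arrestin recruitment was read as luminescence after 1 h with detection reagent at ambient temperature.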
D2 PAM-2 – positively modulates the human D2 dopamine receptor allosterically. P14416. HEK293 T-REx D2, calcium flux, EC20 dopamine potentiation. potentiation, % at 10 µM. 340,000 compounds, 0.34% hits. AID 485347;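 active = potentiation over 3 SD above the plate norm, cut at about 30% in these data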
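Primary screen. Calcium kinetics in induced HEK293 T-REx D2 cells: compound pre-addition 180 s, EC20 dopamine, 180 s more.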
D2 antagonist – D2 dopamine receptor (human) antagonism | P14416 | HEK293 TREx D2 cells, calcium flux, dopamine EC80 | inhibition, % at 10 µM | 340,000 compounds, 2% hits; in the data active = inhibition above about 30%; inactive = below that, where a call was filed
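Cells plated overnight at 30 C with tetracycline; no-wash calcium dye, 30–90 min RT; 10 s baseline; compound pinned; 180 s read; EC80 dopamine added; another 180 s read.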
D2 ag-2 – activates the human D2 dopamine receptor; P14416; DiscoveRx PathHunter D2 beta-arrestin, luminescence, 90 min; 100% = 57 uM dopamine signal; activation, % (concentration not given with the values); 360,000 compounds, 0.084% hits; AID 624465; in the data active = activation above about 40%; inconclusive = between about 15% and that limit
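Agonist mode: compounds alone added to overnight-plated D2 PathHunter cells for 90 min at 37 C, with 57 uM final dopamine (EC100) defining full response. Beta-arrestin recruitment detected by chemiluminescent reagent, read after 1 h at ambient temperature.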
A number is an active result; 0 = inactive; ? = inconclusive; - = not tested or not shown. An excerpt weighted towards active compounds, which were near 2.4% of everything screened.

SMILES	D2 ag-1	D2 PAM-1	D2 PAM-2	D2 antagonist	D2 ag-2
CCOC(=O)/C=C/C(=O)Nc1ccc(S(=O)(=O)N2CCCCCC2)cc1	0	0	0	31	0
CCCc1cc(C(N)=O)c(NC(=O)c2ccoc2C)s1	0	0	-	31	0
CC(C)(C)n1cnc2cc(NCc3ccccc3Cl)ccc21	0	-	0	-	-
COC(=O)c1c(C(=O)OC)c2ccccn2c1C(=O)c1ccc([N+](=O)[O-])cc1	-	0	-	-	0
O=C(Nc1ccc(F)cc1)C1CCN(c2nc3ccccc3nc2C(F)(F)F)CC1	0	-	0	-	-
CCOc1ccc(C(=O)NCC(=O)OCc2c(C)noc2C)cc1OCC	0	0	0	37	0
Cc1cccc(NC(=O)CCCN2C(=O)c3ccccc3C2=O)n1	0	0	0	34	0
COc1cccc(-n2c(=O)c3sccc3n(CC(=O)NC3CCCCC3)c2=O)c1	0	0	0	30	0
Cc1ccc(-c2c[n+](Cc3ccc(Cl)c(Cl)c3)c3n2CCC3)cc1	0	0	0	30	0
CCOc1ccc(NC(=O)c2ccc3c(c2)OCCO3)cc1S(=O)(=O)N(CC)CC	0	0	0	31.9	0
Clc1ccc(-c2ccc(CNCC3CCCO3)o2)cc1 (stereo unspecified)	0	0	0	35	0
COc1ccc(OCC(=O)NCCCN2CCOCC2)cc1	0	0	0	32	0
COc1ccc([N+](=O)[O-])cc1NC(=O)c1csc(C)c1	0	0	0	0	0
COc1ccc(CCNC(=O)C2CCCN(c3nc4c(C)cc(C)cc4s3)C2)cc1OC (stereo unspecified)	-	-	0	-	-
O=c1cc(C(F)(F)F)oc2c1ccc1ccccc12	0	0	0	33.7	0
CC(C)(C)C1COc2ccccc2N1C(=O)c1ccccc1Cl (stereo unspecified)	0	0	0	0	0
CN(C)c1nc(Oc2ccc(=O)[nH]n2)nc(N2CCCCC2)n1	0	0	0	31	0
CN1CCc2c(sc3c2C(=O)NC(c2ccc4c(c2)OCO4)N3)C1 (stereo unspecified)	0	0	0	32.2	0
OCC1CSC(=S)N1Cc1ccccc1 (stereo unspecified)	-	0	-	-	0
COc1ccccc1CNC(=O)C1CCN(S(=O)(=O)c2ccc3[nH]c(=O)ccc3c2)CC1	0	-	-	-	-
O=C(c1ccc2c(c1)N(Cc1ccc(F)cc1)C(=O)c1ccccc1S2(=O)=O)N1CCCCCC1	0	-	0	-	-
CC(=O)c1ccccc1OCCOc1ccccc1C(C)=O	0	0	0	0	0
O=C(c1cccs1)N1CCN=C1SCc1ccccc1F	33	0	0	0	0
C1COC(NC(C2CC2)C2CC2)=N1	0	0	0	36	0
Brc1cccc(-c2nc(-c3ccncc3)no2)c1	0	0	0	40.9	0
SMILES	D2 ag-1	D2 PAM-1	D2 PAM-2	D2 antagonist	D2 ag-2
CN(CC1COCCO1)C(=O)c1cc(COc2c(F)cccc2F)on1 (stereo unspecified)	0	0	0	0	0
Cc1ccc(CNC(=O)c2cc3c(=O)n(Cc4ccco4)ccc3nc2C)cc1	-	-	0	-	-
CN(Cc1ccc(F)cc1)C(=O)c1ccc(NC(=O)CC2SC(N3CCCC3)=NC2=O)cc1 (stereo unspecified)	-	0	0	-	0
COc1ccc(C2=Nn3c(nnc3-c3ccccn3)SC2)cc1OC	0	0	0	0	0
CC1CN(CN2C(=O)c3ccccc3C2=O)CC(C)O1 (stereo unspecified)	0	0	0	0	0
CCN1CCN(C(=O)c2ccc3c(c2)c(C)c(C)n3Cc2ccccc2)CC1	0	0	0	38	0
COc1cc(Cl)c(C)cc1NC(=O)Cn1ncc2c([nH]c3ccccc32)c1=O	0	-	0	-	-
CCc1ccc(NC(=O)COC(=O)CCCC2=NS(=O)(=O)c3ccccc3N2)cc1	0	0	0	0	0
COc1ccc(-n2cc(C(=O)OCc3ccc(Cl)cc3)c3ccccc3c2=O)cc1	0	-	0	-	-
CC1Sc2ccc(S(=O)(=O)N3CCC(C(=O)Nc4cccc(Cl)c4)CC3)cc2NC1=O (stereo unspecified)	0	0	0	69	0
CCCCN1CCC(COC(=O)c2cc(Cl)c(N)c3c2OCCO3)CC1	0	0	0	64	0
COc1ccccc1Nc1nn2c(=O)c3ccc(C(=O)NCCc4ccccc4)cc3nc2s1	0	-	0	-	-
Cc1ccccc1/C=C\c1nc2ccccc2c(=O)[nH]1	0	0	0	33.1	0
O=C(Nc1cccc(Cl)c1)Nc1c[nH]c(=O)[nH]c1=O	0	0	0	34	0
CCCCn1c(SCC(=O)c2ccc(O)cc2O)nc2cc(S(N)(=O)=O)ccc21	0	0	0	32	0
COC1CCCCC1NS(=O)(=O)c1ccc(Cl)cc1 (stereo unspecified)	0	0	0	31	0
CCOC(=O)c1ccc(N(C(=O)c2ccco2)C(C(=O)NC2CCCC2)c2ccncc2)cc1 (stereo unspecified)	0	0	0	36	0
O=C(Nc1cccc(-c2cccc(F)c2)c1)C1CCN(Cc2ccco2)CC1	0	0	0	56.5	0
O=C(CN1CCc2ccccc2C1)Nc1ccccc1C(F)(F)F	34	0	0	0	0
COc1cccc(C(=O)N(c2ccc(OC)cc2OC)C2C=CS(=O)(=O)C2)c1 (stereo unspecified)	0	0	0	30.5	0
COc1ccc(NC(=O)Cn2c(=O)n(CCC(=O)NCc3ccccc3OC)c(=O)c3ccccc32)cc1Cl	0	-	0	-	-
Cc1ccccc1OCCCCn1c(CCNC(=O)C(C)(C)C)nc2ccccc21	0	-	0	-	-
NC(=O)c1c(NC(=O)c2ccccc2)sc2c1CCN(Cc1ccccc1)C2	44.0	0	0	0	0
Cn1nccc1C(=O)N1CCc2ccccc21	0	0	0	36	0
O=C(CSc1nccn1Cc1ccc(F)cc1)Nc1ccc2c(c1)OCCO2	0	-	0	-	-
SMILES	D2 ag-1	D2 PAM-1	D2 PAM-2	D2 antagonist	D2 ag-2
O=S(=O)(NC1=NCCCCC1)c1ccc(Cl)cc1	0	0	0	0	0
CCOc1cc2[nH]c(=O)n(CCCCC(=O)N3CCCCCC3)c(=O)c2cc1OCC	0	0	36.4	0	0
CCCn1nc(C(=O)Nc2cccc(S(=O)(=O)N3CCOCC3)c2)c2ccccc2c1=O	-	0	-	-	0
CCCOc1ccc(NC(=O)CC2C(=O)N(c3ccc(C)cc3)C(=O)N2Cc2cccc(OC)c2)cc1 (stereo unspecified)	0	-	0	-	-
S=C(Nc1cccc(Cl)c1Cl)NC1CCN(Cc2ccccc2)CC1	0	0	0	71.1	0
CCNC(=O)COC(=O)CCC(=O)c1cccs1	0	0	0	51.3	0
COc1ccc(OCC(=O)Nc2ccc3c(c2)N(C)C(=O)c2ccccc2S3)cc1	0	-	0	-	-
